In PubChem BioAssay (NCATS):
Inconclusive results are not listed. The source made the active and inactive calls. Unless noted, calls follow the shape of the dose curve; as a rule, active = well fitted curve in the direction sought with a large enough effect; inconclusive = small, poorly fitted or top-dose-only effect, or another doubt; inactive = no such curve, though single readings can be large; an effect the other way counts as inactive or inconclusive.

Key:
[1] = target: Alpha-galactosidase A (Homo sapiens) (UniProt P06280); test: Counterscreen for Glucocerebrosidase Inhibitors: qHTS Assay for Human alpha-Galactosidase at pH 4.5 (AID 992); conditions: purified enzyme, fluorogenic substrate; series mostly up to 76.9 µM
Alpha-galactosidase A (Homo sapiens), sequence (P06280 whole entry, looked up): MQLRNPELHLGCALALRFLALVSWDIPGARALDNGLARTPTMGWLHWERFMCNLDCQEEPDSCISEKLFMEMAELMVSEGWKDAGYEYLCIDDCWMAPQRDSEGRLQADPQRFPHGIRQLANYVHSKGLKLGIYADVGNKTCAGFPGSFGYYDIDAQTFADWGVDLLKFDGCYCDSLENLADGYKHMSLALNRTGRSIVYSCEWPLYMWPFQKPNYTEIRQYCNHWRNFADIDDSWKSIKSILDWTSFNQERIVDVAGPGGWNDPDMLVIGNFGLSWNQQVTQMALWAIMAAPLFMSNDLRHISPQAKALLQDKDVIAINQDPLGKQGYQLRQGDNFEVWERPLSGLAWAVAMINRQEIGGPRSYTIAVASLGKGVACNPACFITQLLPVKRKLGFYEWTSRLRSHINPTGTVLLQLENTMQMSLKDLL
In short: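 Read-out is 4-methylumbelliferone fluorescence (365 nm excitation, 440 nm emission) after a pH 10 NaOH/glycine stop. Reactions held 2 nM enzyme and 80 uM substrate at pH 4.5 for 20 min at room temperature.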

[2] = target: alpha-glucosidase (Oryza sativa, rice) (UniProt Q653V4); test: Counterscreen for Glucocerebrosidase Inhibitors: qHTS Assay for Rice alpha-Glucosidase at pH 5.0 (AID 997); conditions: rice alpha-glucosidase enzyme activity; series mostly up to 76.9 µM
In short: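 Rice alpha-glucosidase (4 nM final) with 400 uM 4-methylumbelliferyl-alpha-D-glucopyranoside in citrate buffer pH 5.0, 20 min at room temperature, stopped at pH 10; fluorescence 365/440 nm, compounds 0.7 nM–77 uM, AC50 from Hill fits.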

[3] = Cell Viability - LYMP2-025 (AID 976); conditions: LYMP2-025 lymphoblastoid cell viability; series mostly up to 92.2 µM; also: potency is read from the fitted curve at half-maximal effect
In short: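 Seed 2500 LYMP2-025 cells/well; 5 hr at 37 C; add compound; 24 hr at 37 C; add CellTiter-Glo; 30 min RT; read luminescence. AC50 from Hill-modelled concentration-response.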

[4] = Cell Viability - LYMP2-002 (AID 977); conditions: LYMP2-002 lymphoblastoid cell viability, qHTS; series mostly up to 92.2 µM; also: potency is read from the fitted curve at half-maximal effect
In short: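 Luminescent ATP readout (CellTiter-Glo, 30 min room temperature) after 24 h compound exposure at 37 C of a human lymphoblastoid line, 2500 cells/well. AC50 values derived by standard Hill fitting of qHTS concentration-response data.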

[5] = Cell Viability - LYMP2-006 (AID 978); conditions: LYMP2-006 lymphoblastoid cell viability, qHTS; series mostly up to 92.2 µM; also: nearly all actives have a fitted effect of over 60% in size; also: potency is read from the fitted curve at half-maximal effect
In short: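 Human lymphoblastoid cells (LYMP2-006), 2500/well in complete medium, were treated with compound for 24 hr at 37 C. Cellular ATP was read by CellTiter-Glo luminescence after 30 min, and AC50 values came from Hill-equation fits of concentration-response data.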

[6] = Cell Viability - LYMP2-007 (AID 979); conditions: LYMP2-007 lymphoblastoid cell viability; series mostly up to 92.2 µM;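 also: cells exposed to compound for 24 h before reading; nearly all actives have a fitted effect of over 60% in size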; also: potency is read from the fitted curve at half-maximal effect
In short: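 Luminescent ATP signal (CellTiter-Glo) serves as the viability read-out after 24 hr compound treatment of lymphoblastoid cells in complete medium at 37 C. Concentration-response data were fitted to the Hill equation to give AC50 values.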

[7] = Cell Viability - LYMP2-008 (AID 980); conditions: LYMP2-008 lymphoblastoid cell viability, qHTS; series mostly up to 92.2 µM; also: nearly all actives have a fitted effect of over 60% in size; also: potency is read from the fitted curve at half-maximal effect
In short: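 qHTS, human lymphoblastoid line, 2500 cells/well; 5 hr preincubation, 24 hr compound, 37 C. CellTiter-Glo ATP luminescence. AC50 via Hill equation. Tetraoctylammonium bromide positive control.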

[8] = Cell Viability - LYMP2-010 (AID 981); conditions: LYMP2-010 lymphoblastoid cell viability, qHTS; series mostly up to 92.2 µM; also: nearly all actives have a fitted effect of over 55% in size; also: potency is read from the fitted curve at half-maximal effect
In short: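 Luminescent ATP signal (CellTiter-Glo) served as the viability read-out. Cells of the human lymphoblastoid line were treated with compound over a concentration range for 24 hours at 37 C, and AC50 values came from Hill-equation modeling.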

[9] = Cell Viability - LYMP2-012 (AID 982); conditions: LYMP2-012 lymphoblastoid cell viability qHTS; series mostly up to 92.2 µM;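 also: cellular ATP by luciferase luminescence where a drop means cytotoxicity; cells exposed to compound for one day before reading; nearly all actives have a fitted effect of over 55% in size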; also: potency is read from the fitted curve at half-maximal effect
[10] = Cell Viability - LYMP2-014 (AID 983); conditions: LYMP2-014 lymphoblastoid cells, viability qHTS; series mostly up to 92.2 µM; also: nearly all actives have a fitted effect of over 50% in size; also: potency is read from the fitted curve at half-maximal effect
In short: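 Luminescent ATP signal (CellTiter-Glo, 30 min at room temperature) serves as the viability read-out after 24 hr compound exposure at 37 C. Cells were seeded at 2500 per well and settled 5 hr beforehand.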

[11] = Cell Viability - LYMP2-016 (AID 984); conditions: LYMP2-016 lymphoblastoid cell viability, qHTS; series mostly up to 92.2 µM; also: nearly all actives have a fitted effect of over 55% in size; also: potency is read from the fitted curve at half-maximal effect
In short: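 Human lymphoblastoid LYMP2-016 cells, 2500 per well, treated with compounds for 24 h at 37 C. Viability read as intracellular ATP by CellTiter-Glo luminescence after 30 min at room temperature; AC50 from Hill fits of concentration-response.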

[12] = Cell Viability - LYMP2-018 (AID 985); conditions: LYMP2-018 lymphoblastoid cells, viability (qHTS); series mostly up to 92.2 µM; also: nearly all actives have a fitted effect of over 50% in size; also: potency is read from the fitted curve at half-maximal effect
In short: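 Luminescent ATP signal (CellTiter-Glo, read after 30 min at room temperature) reports viable cells after 24 hr compound treatment at 37 C. Concentration-response data were fitted to the standard Hill equation for AC50.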

[13] = Cell Viability - LYMP2-020 (AID 986); conditions: series mostly up to 92.2 µM; also: nearly all actives have a fitted effect of over 55% in size; also: potency is read from the fitted curve at half-maximal effect
In short: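 Luminescent ATP signal (CellTiter-Glo, 30 min at room temperature) is the read-out after 24 h compound treatment of lymphoblastoid cells at 37 C. AC50 values come from Hill-equation fits across concentrations.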

[14] = Cell Viability - LYMP2-022 (AID 987); conditions: LYMP2-022 lymphoblastoid cell viability; series mostly up to 92.2 µM; also: nearly all actives have a fitted effect of over 55% in size; also: potency is read from the fitted curve at half-maximal effect
In short: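 qHTS: human lymphoblastoid cells 2500/well; 5 hr 37 C; cpd added; 24 hr 37 C; CellTiter-Glo, 30 min RT; luminescence. AC50 via Hill fit; tetraoctylammonium bromide positive ctrl.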

[15] = Cell Viability - LYMP2-024 (AID 988); conditions: LYMP2-024 lymphoblastoid cell viability; series mostly up to 92.2 µM; also: nearly all actives have a fitted effect of over 60% in size; also: potency is read from the fitted curve at half-maximal effect
In short: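 Steps: seed 2500 cells/well, 5 hr 37 C; add compound, 24 hr 37 C; add CellTiter-Glo, 30 min room temperature; read luminescence. AC50 derived by Hill modelling of concentration-dependent ATP loss.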

[16] = Cell Viability - LYMP2-026 (AID 989); conditions: LYMP2-026 lymphoblastoid cell viability, qHTS; series mostly up to 92.2 µM; also: nearly all actives have a fitted effect of over 50% in size; also: potency is read from the fitted curve at half-maximal effect
In short: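 Luminescent ATP signal (CellTiter-Glo, 30 min room temperature) measures viable lymphoblastoid cells after 24 hr compound treatment at 37 C. Decreased ATP reflects acute toxicity; AC50 values come from Hill-equation modeling.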

[17] = Cell Viability - LYMP1-002 - Assay at 24 hr (AID 993); conditions: LYMP1-002 lymphoblastoid cells viability; series mostly up to 92.2 µM; also: potency is read from the fitted curve at half-maximal effect
In short: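 Cells plated 2500/well, 5 hr 37 C; compounds added, 24 hr 37 C; CellTiter-Glo added, 30 min RT; luminescence read. Tetraoctylammonium bromide positive control. Hill-equation AC50.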

[18] = Cell Viability - LYMP1-002 - Assay at 40 hr (AID 994); conditions: LYMP1-002 lymphoblastoid cell viability; series mostly up to 92.2 µM; also: nearly all actives have a fitted effect of over 60% in size; also: potency is read from the fitted curve at half-maximal effect
In short: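 Luminescent ATP signal served as the viability readout, with decreases taken as toxicity. Cells were treated with compounds across a concentration range for 40 hours at 37 C, and AC50 values came from standard Hill modeling.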

[19] = target: Alpha-galactosidase (Coffea arabica) (UniProt Q42656); test: Counterscreen for Glucocerebrosidase Inhibitors: qHTS Assay for Coffee Bean alpha-Galactosidase at pH 5.9 (AID 998); conditions: coffee bean alpha-galactosidase enzyme assay; series mostly up to 76.9 µM
Alpha-galactosidase (Coffea arabica), sequence (Q42656 whole entry, looked up): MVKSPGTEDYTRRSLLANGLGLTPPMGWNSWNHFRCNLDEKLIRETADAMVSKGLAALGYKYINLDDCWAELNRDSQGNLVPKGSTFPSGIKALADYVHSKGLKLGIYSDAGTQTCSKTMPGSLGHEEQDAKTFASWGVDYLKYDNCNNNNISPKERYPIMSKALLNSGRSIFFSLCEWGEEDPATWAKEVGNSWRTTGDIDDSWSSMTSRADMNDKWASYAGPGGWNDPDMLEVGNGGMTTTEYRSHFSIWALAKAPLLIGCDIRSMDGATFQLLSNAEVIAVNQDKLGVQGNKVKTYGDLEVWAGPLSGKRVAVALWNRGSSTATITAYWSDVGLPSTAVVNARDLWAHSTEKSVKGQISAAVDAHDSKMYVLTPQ
In short: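 Green coffee bean enzyme (2 nM final) was incubated with compounds (0.7 nM–77 uM) and 4-methylumbelliferyl alpha-D-galactopyranoside (80 uM) in citrate buffer pH 5.9, 20 min at room temperature. High-pH stop; fluorescence 365/440 nm; AC50 from Hill fits.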

[20] = Validation of Assay for Modulators of Lamin A Splicing (AID 1459; active = well fitted curve in the direction sought with a large enough effect in the signal ratio; the % refers to the signal ratio;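 also: cells exposed to compound for two days before reading; ratio rise marks activators and ratio drop marks inhibitors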); conditions: Lamin A splicing dual RFP/GFP fluorescence reporter; series mostly up to 9.22 µM
In short: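 S3 HeLa stably expressing lamin A-EGFP splicing minigene and DsRed2, 600 cells/well in Opti-MEM with 2% FBS, treated 48 h at 37C; laser-scanning cytometry gives GFP/RFP total intensity ratio; ancitabine positive control, 0.5% DMSO vehicle.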

Measured: Potency

COc1ccc(C(=O)N2CCCC2=O)cc1
inactive: [1] | [2]

Oc1c(Br)cc(Br)cc1Br
not listed: [1] | [2] | [19] | [20]
inactive: all other assays above

Brc1c(NC2=NCCN2)ccc2nccnc12
inactive: [19]

CC(N)C(=O)OC(C)(C)Cc1ccc(Cl)cc1 (centres undefined)
inactive: [20]

CNC(=O)Oc1cccc2ccccc12
not listed: [1] | [2] | [19] | [20]
inactive: all other assays above

Cc1cc(C(C)(C)C)cc(C)c1CC1=NCCN1
inactive: [19]

CC[n+]1c(-c2ccccc2)c2cc(N)ccc2c2ccc(N)cc21
active: [3] 15.8 µM | [4] 15.8 µM | [5] 10 µM | [6] 12.6 µM | [7] 10 µM | [8] 12.6 µM | [9] 7.94 µM | [10] 10 µM | [11] 15.8 µM | [12] 10 µM | [13] 15.8 µM | [14] 7.94 µM | [15] 12.6 µM | [16] 15.8 µM | [17] 31.6 µM | [18] 31.6 µM

NC(N)=NCCC[C@H](N)C(=O)O
inactive: [19]

CN1[C@@H]2CC[C@H]1CC(OC(=O)c1cc(Cl)cc(Cl)c1)C2 (some centres undefined)
inactive: [1] | [2]

COC(=O)C1=CCCN(C)C1
inactive: [1] | [2] | [19]
